The results in this text go back to PubChem BioAssay (NCATS).

The structures appear in SMILES notation. Inconclusive results are not listed. Unmarked numbers belong to inactive results. Active and inactive are the calls of the source. Calls follow the shape of the dose curve; as a rule, active = well fitted activation curve with a large enough effect; inconclusive = small, poorly fitted or top-dose-only effect; inactive = no such curve, though single readings can be large or run the other way.
Potency is read from the fitted curve at half-maximal effect.

Cellular tumor antigen p53 (Homo sapiens), sequence (P04637 whole entry, looked up): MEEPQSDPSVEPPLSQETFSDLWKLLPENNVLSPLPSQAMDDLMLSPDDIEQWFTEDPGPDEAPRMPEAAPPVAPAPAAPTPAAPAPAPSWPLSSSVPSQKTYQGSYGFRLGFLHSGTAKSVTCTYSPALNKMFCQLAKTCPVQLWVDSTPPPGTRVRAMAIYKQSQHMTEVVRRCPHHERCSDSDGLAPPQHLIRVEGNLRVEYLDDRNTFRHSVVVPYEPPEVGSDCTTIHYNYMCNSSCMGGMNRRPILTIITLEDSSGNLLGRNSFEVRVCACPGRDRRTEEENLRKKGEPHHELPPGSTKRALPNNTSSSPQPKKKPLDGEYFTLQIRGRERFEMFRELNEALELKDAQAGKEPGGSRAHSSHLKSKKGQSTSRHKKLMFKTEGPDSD

This assay addresses Cellular tumor antigen p53 (Homo sapiens) (UniProt P04637). The experiment in a line: Primary qHTS for small molecule compounds that upregulate eGFP-tagged delta133p53alpha (in N-terminal) cells. (AID 2060322). Also: nearly all actives have a fitted effect of over 75% in size.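 As to activation: cells pre-induced with doxycycline then dosed without doxycycline; series mostly up to about 56 µM; 0% = DMSO vehicle and 100% = reference activator.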 The conditions noted are these: NCI-H358 eGFP-delta133p53alpha fluorescence, 24 h; activation: stronger effect = higher value. A digest of the protocol: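 NCI-H358 cells pre-induced 24 h with 10 ng/ml doxycycline for eGFP-delta133p53alpha, plated dox-free and exposed 24 h at 37C to titrated compounds. Fixed, Hoechst-stained; gated GFP peak intensity by laser scanning cytometry, normalized to DMSO (0%) and 57.5 uM 5-azacytidine (100%).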
(qHTS replaces the single test concentration by a dilution series.)
Take `CCCCOc1ccc(OCCCN2CCOCC2)cc1`: the activation was 22.6%.

On to `Cc1cc(O)c(C(C)C)cc1Cl`, for which the activation is -0.565%. As to `O=C1CN(/N=C/c2ccc([N+](=O)[O-])o2)C(=O)N1`, the activation is -7.53%. The same measure, in the same setting: with `CC=CC[C@@H](C)C(=O)[C@H]1C(=O)N[C@@H](C(C)C)C(=O)N(C)CC(=O)N(C)[C@@H](CC(C)C)C(=O)N[C@@H](C(C)C)C(=O)N(C)[C@@H](CC(C)C)C(=O)N[C@@H](C)C(=O)N[C@H](C)C(=O)N(C)[C@@H](CC(C)C)C(=O)N(C)[C@@H](CC(C)C)C(=O)N(C)[C@@H](C(C)C)C(=O)N1C` the figure was 34.2%; with `O=C(/C=C/c1ccccc1)OC[C@H]1O[C@@H](OC(=O)c2cc(O)c(O)c(O)c2)[C@H](O)[C@@H](O)[C@@H]1O`, -19.1%. As to `CN(C)C(=N)N=C(N)N`, the activation was 2.2%. Same read-out and setting: the result for `C[C@H]1O[C@H](O[C@H]2[C@H](O)[C@@H](O)[C@@H](O[C@H]3[C@H](O)[C@@H](O)C(O)O[C@H]3CO)O[C@H]2CO)[C@H](O)[C@@H](O)[C@H]1N[C@H]1C=C(CO)[C@@H](O)[C@H](O)[C@@H]1O` (some centres undefined) reads 140%; that for `O=C(O)[C@H](O)c1ccccc1`, -6.21%. On to `CC1(C)OC2=C(C(=O)c3ccccc3C2=O)[C@H](NCc2ccccc2)[C@H]1O`, for which the Potency was 24.3 µM (active). Consider `CCN1CCCC1CN` (centres undefined), for which the activation was 3.35%. On to `Cc1cccc(N(C)C(=S)Oc2ccc3c(c2)C2CCC3C2)c1` (centres undefined), for which the activation is -15.1%. As for `COc1ccc(C(=O)c2ccccc2O)c(O)c1`, the activation is 10.9%. `COC(=O)/C=C\C(=O)OC`: the activation was -9.6%. Same read-out and setting: with `CCN(CC)CCNC(=O)COc1ccc(Cl)cc1` the figure was 19.2%; with `Cc1cccc(C)c1NC(=O)CN1CCCCCC1`, 6.69%; with `Cc1ncc(CO)c(CO)c1O`, -24.3%.

Take `CC(C)OC(=O)c1cc2c(OCC(O)CNC(C)(C)C)cccc2[nH]1` (centres undefined): the activation was 20.9%. For the compound `CCCCCCCCCCCCCCCCN`, the activation is -20.1%. Same read-out and setting: with `NC[C@H]1O[C@H](O[C@H]2[C@@H](O)[C@@H](O[C@H]3O[C@H](CO)[C@@H](O)[C@H](N)[C@@H]3O)[C@H](N)C[C@@H]2N)[C@H](N)C[C@H]1O` the figure was 25.5%; with `C[C@@H](CN(C)C)CN1c2ccccc2Sc2ccccc21`, -15.1%. With `CC(=O)Oc1ccc(C2(c3ccc(OC(C)=O)cc3)C(=O)Nc3ccccc32)cc1`, the activation is -31.1%.

`O=C1NC(=O)C(=Cc2ccc3nccnc3c2)S1`: the activation was -3.42%. Same read-out and setting: the result for `O=C(O)Cc1ccc(CCNS(=O)(=O)c2ccc(Cl)cc2)cc1` reads -1.67%; that for `O=C(OCCN1CCOCC1)c1cccnc1Nc1cccc(C(F)(F)F)c1`, -7.34%.
